{"source": "PubChem BioAssay AID2546", "about": "(National Center for Advancing Translational Sciences (NCATS), 2010)", "note": "Among all 310,000 compounds or so, about 11,000 (3.5%) were called active. Where a call stands in place of a potency, no number is given. Not shown: some 8% with an inconclusive outcome. Only a selection was taken, and actives are over-represented in it overall. Values without a mark were called inactive. The call rests on the fitted dose curve; in most records, active means well fitted inhibition curve with a large enough effect; inconclusive means small, poorly fitted or top-dose-only effect, or effect the other way; inactive means flat fitted curve, though single readings scatter."}
{"experiment": "VP16 counterscreen qHTS for inhibitors of ROR gamma transcriptional activity;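 further: Gal4-VP16 expression switched on by copper sulfate through the metallothionein promoter; nearly all actives have a fitted effect of over 50% in size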; further: potency means the concentration at half of the fitted maximal effect", "settings": "Drosophila S2 Gal4-VP16 UAS-luciferase, luminescence, 20 h; series mostly up to 53.6 µM"}
{"compound": "COc1cc(NC(=O)C2=CC(c3ccc(C)cc3)=NS(=O)(=O)N2C)cc(OC)c1OC", "Potency": "inactive"}
{"compound": "COc1ccc(/C=C/C(=O)NC(=S)N2CCCC(C(N)=O)C2)cc1", "note": "(configuration not stated)", "Potency": "inactive"}
{"compound": "COc1cc(SC#N)ccc1N=Cc1c(C)[nH]n(-c2ccc(C)cc2)c1=O", "Potency": "5.62 µM (active)"}
{"compound": "Nc1nc(-c2ccccc2)cc(-c2ccccc2)n1", "Potency": "inactive"}
{"compound": "CC(C)c1ccc(C(=O)OC2CCOC2=O)cc1", "note": "(configuration not stated)", "Potency": "inactive"}
{"compound": "CC(C)c1nc2ccc(C(=O)O)cc2[nH]1", "Potency": "20 µM (active)"}
{"compound": "Cc1ccc(-n2c(C)cc(/C=N\\NC(=O)CC(=O)NC(C)C)c2C)cc1", "Potency": "inactive"}
{"compound": "N#Cc1ccc(C(=O)Nc2nc(-c3cccs3)c(C(=O)C(F)(F)F)s2)cc1", "Potency": "3.16 µM (active)"}
{"compound": "CCOc1cc(/C=C/c2nc3ccccc3c(=O)[nH]2)cc(Br)c1OC", "Potency": "inactive"}
{"compound": "O=C(Nc1ccc(F)cc1)C(=O)c1cn(CC(=O)N2CCOCC2)c2ccccc12", "Potency": "inactive"}
{"compound": "CC(C)(C)C1CCC(=NNC(=O)c2ccc(Br)o2)CC1", "note": "(configuration not stated)", "Potency": "inactive"}
{"compound": "CCN(C(=O)COc1ccc(C(=O)c2ccccc2)cc1)c1ccccc1", "Potency": "inactive"}
{"compound": "Cc1ccccc1CN1CCNC(=O)C1CC(=O)NCCC1=CCCCC1", "note": "(configuration not stated)", "Potency": "inactive"}
{"compound": "Cc1ccc(CS(=O)(=O)c2ncc(Cl)c(C(=O)Nc3nnc(C)s3)n2)cc1", "Potency": "6.31 µM (active)"}
{"compound": "COC(=O)Cc1ccc(Oc2ncc(C(F)(F)F)cc2Cl)cc1", "Potency": "inactive"}
{"compound": "CCOC(=O)C1=C(C)Nc2nc3ccccc3n2C1c1cccs1", "note": "(configuration not stated)", "Potency": "5.01 µM (active)"}
{"compound": "Cc1cccc(OC(C)C(=O)N2CCc3ccccc3C2)c1", "note": "(configuration not stated)", "Potency": "inactive"}
{"compound": "Cn1c(-c2ccc(F)cc2)cnc1SCC(=O)NNC(=O)Cc1ccccc1", "Potency": "inactive"}
{"compound": "O=C(O)CCn1c(Cc2ccccc2)nc2ccccc21", "Potency": "inactive"}
{"compound": "C=C1C(=O)C23C(O)C1CCC2[C@]12COC3(O)C(O)C1C(C)(C)CC[C@H]2O", "note": "(some centres not stated)", "Potency": "2.51 µM (active)"}
{"compound": "COc1cc(NS(=O)(=O)c2ccc(NC(=S)NC(=O)c3ccccc3)cc2)nc(OC)n1", "Potency": "inactive"}
{"compound": "COc1ccc2ccccc2c1/C=N/NC(=O)c1cc(C)[nH]n1", "Potency": "inactive"}
{"compound": "O=C(NCC(=O)N1CCN(c2ccccc2O)CC1)c1ccc2ccccc2c1", "Potency": "inactive"}
{"compound": "Oc1ccc(N=Nc2nccs2)c(O)c1", "Potency": "inactive"}
{"compound": "CS(=O)(=O)N(CC(=O)N1CCOCC1)c1cccc(Cl)c1Cl", "Potency": "inactive"}
{"compound": "CCC1Sc2ccc(S(=O)(=O)CCC(=O)NCc3cccs3)cc2NC1=O", "note": "(configuration not stated)", "Potency": "inactive"}
{"compound": "O=C(N/N=C/c1ccccc1O)/C(=C/c1ccccc1)CCO", "Potency": "1.12 µM (active)"}
{"compound": "CC(C)CCn1c(=O)c2c(nc3n2CCCN3Cc2ccccc2)n(C)c1=O", "Potency": "inactive"}
{"compound": "O=C(NCCc1cccc(F)c1)C1CCCN(c2nc3ccccc3s2)C1", "note": "(configuration not stated)", "Potency": "inactive"}
{"compound": "COc1cc(/C=C2\\SC(=S)N(Nc3ncc(C(F)(F)F)cc3Cl)C2=O)cc(OC)c1OC", "Potency": "inactive"}
{"compound": "CCCN1CNC(=S)N(CCc2ccccc2)C1", "Potency": "3.16 µM (active)"}
{"compound": "N#C/C(C(=S)Nc1ccccc1)=C1/NN=C(N2CCOCC2)N1c1ccccc1", "Potency": "4.47 µM (active)"}
{"compound": "O=C(Nc1cc2ccccc2oc1=O)C1CCCCC1", "Potency": "inactive"}
{"compound": "COC(=O)C1[C@H]2SC(C)(C)C(C(=O)OC)N2C(=O)N1Cc1nc2ccccc2s1", "note": "(some centres not stated)", "Potency": "inactive"}
{"compound": "CCC1CCCCN1C(=S)Nc1ccc(S(=O)(=O)Nc2ncccn2)cc1", "note": "(configuration not stated)", "Potency": "inactive"}
{"compound": "CN(Cc1ccccc1)C(=O)CCc1ccccc1", "Potency": "inactive"}
{"compound": "Cc1c2cnn(CC(=O)NCCCN3CC(C)CC(C)C3)c(=O)c2c(C)n1Cc1ccc(Cl)cc1", "note": "(configuration not stated)", "Potency": "inactive"}
{"compound": "CCC1(CC)NC(=O)N(Cc2nc3ccccc3s2)C1=O", "Potency": "3.55 µM (active)"}
{"compound": "O=C(Cc1cccs1)N/N=C/c1ccc(OCc2ccccc2)cc1", "Potency": "inactive"}
{"compound": "Nc1nnn(CC(=O)N/N=C/c2ccc(O)cc2)n1", "Potency": "inactive"}
{"compound": "COc1ccc(Cc2nc3ccc(C(=O)NCC4CCOCC4)cc3o2)cc1OC", "Potency": "inactive"}
{"compound": "Cn1c(=O)c2c(nc(OCc3cccnc3)n2Cc2ccccc2)n(C)c1=O", "Potency": "inactive"}
{"compound": "COc1ccc(S(=O)(=O)N2CCOCC2)cc1C(=O)Nc1nc2ccccc2s1", "Potency": "inactive"}
{"compound": "CC(=O)NCC(O)c1ccc([N+](=O)[O-])cc1", "note": "(configuration not stated)", "Potency": "inactive"}
{"compound": "Cc1cc(NC(=O)c2ccccc2C)no1", "Potency": "inactive"}
{"compound": "CN(C(=O)CN1C(=O)/C(=C/c2ccc(Cl)cc2)SC1=S)C1CCS(=O)(=O)C1", "note": "(configuration not stated)", "Potency": "inactive"}
{"compound": "C/C(=N\\c1nc2ccccc2n1C)c1cc(Cl)ccc1O", "Potency": "inactive"}
{"compound": "S=C(NCCCc1ccccc1)Nc1ccc(Br)cc1", "Potency": "10 µM (active)"}
{"compound": "C/C(=N\\NC(=O)c1ccccc1F)c1ccccn1", "Potency": "1.12 µM (active)"}
{"compound": "CC1CC2=C(CC1/C=N/NC(N)=S)C(C)(C)CCC2", "note": "(configuration not stated)", "Potency": "2.82 µM (active)"}
{"compound": "CCCNC(=S)N1CCC(NC(=O)c2ccc(OC)cc2)CC1", "Potency": "inactive"}
{"compound": "CCOC(=O)N1CCN(Cc2nc(N)nc(Nc3ccc(C)cc3)n2)CC1", "Potency": "inactive"}
{"compound": "C/C(=N\\NC(=S)NC1CCCCC1)c1ccc(C)o1", "Potency": "3.55 µM (active)"}
{"compound": "CSc1nnc(C2CCCN(CC(=O)Nc3ccccc3N3CCOCC3)C2)n1C(C)C", "note": "(configuration not stated)", "Potency": "inactive"}
{"compound": "CCN1CCc2c(C#N)c(NCc3ccccc3)nc(NCCO)c2C1", "Potency": "inactive"}
{"compound": "COc1ccc(-c2nnc3ccc(SCc4ccccc4)nn23)cc1", "Potency": "inactive"}
{"compound": "Cc1ccc(OCCCC(=O)Nc2ccc(S(=O)(=O)Nc3cc(C)nc(C)n3)cc2)cc1", "Potency": "inactive"}
{"compound": "O=C(NC1CCCC1)C(c1c(F)cccc1Cl)N(C(=O)c1csnn1)C1CC1", "note": "(configuration not stated)", "Potency": "inactive"}
{"compound": "COc1cc(/C=N/N2CCN(c3ccccc3)CC2)ccc1OC(C)=O", "Potency": "inactive"}
{"compound": "CC(=O)c1ccc(N2CCN(CC(=O)Nc3ccccc3N3CCOCC3)CC2)cc1", "activity, negative = inhibition": "-11.4% [at 10 µM]"}
{"compound": "NC(=O)Cc1ccc2c(c1)[nH]c1ccccc12", "Potency": "inactive"}
{"compound": "Cc1ccc(-c2ccnc3[nH]n(-c4ccccc4)c(=O)c23)cc1", "Potency": "inactive"}
{"compound": "Cc1cccnc1CC(C)NC(=O)c1cc(COc2cncc(Cl)c2)on1", "note": "(configuration not stated)", "Potency": "inactive"}
{"compound": "C=CCn1c(SCc2csc(C)n2)nc2scc(-c3ccc(C)o3)c2c1=O", "Potency": "inactive"}
{"compound": "O=C(NCCN1CCOCC1)c1ccc(/C=C2\\Sc3ccccc3N(Cc3ccc(F)cc3)C2=O)cc1", "Potency": "inactive"}
{"compound": "CC(C)Sc1nnc([C@H](Cc2ccccc2)NC(=O)OC(C)(C)C)o1", "Potency": "inactive"}
{"compound": "COc1ccc(OC)c(NC(=O)CN(C)CCOc2ccc(Br)cc2)c1", "Potency": "inactive"}
